Measurements from PubChem BioAssay (NCATS).
Results filed as inconclusive are left out. Calls of active or inactive are those of the source. Calls come from the whole dose curve; as a rule, active = well fitted curve in the direction sought with a large enough effect; inconclusive = small, poorly fitted or top-dose-only effect, or another doubt; inactive = no such curve, though single readings can be large; an effect the other way counts as inactive or inconclusive.

Experiments:
CRL-7250 = normal cell line; test: Cytotoxic Profiling of Annotated Libraries Using Quantitative High-Throughput Screening (AID 1296008); details: Five cell lines viability, CellTiter-Glo ATP luminescence, 48-72 h; max response: stronger effect = lower value; note: nearly all actives have a fitted effect of over 60% in size; for max response: % is set by controls: 0 for no effect and ±100 for the full control effect
How it was run: (§1)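 Compounds were pin-transferred onto cells and incubated 48 or 72 hr at 37 degree Celsius, 95% humidity. CellTiter-Glo was added, plates sat 10 min at room temperature, then ATP-coupled luminescence was imaged as the viability read-out.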

HEK293 = test: as above; details: Five cell lines viability, CellTiter-Glo ATP luminescence, 48-72 h; max response: stronger effect = lower value
How it was run: as §1

HaCat [1] = test: as above; details: Five cell lines viability, CellTiter-Glo ATP luminescence, 48-72 h; max response: stronger effect = lower value
How it was run: as §1

KB-3-1 = test: as above; details: Five cell lines viability, CellTiter-Glo ATP luminescence, 48-72 h; max response: stronger effect = lower value
How it was run: as §1

NIH3T3 = test: as above; details: Five cell lines viability, CellTiter-Glo ATP luminescence, 48-72 h; max response: stronger effect = lower value
How it was run: as §1

HACAT [2] = test: qHTS assay to identify novel small-molecules to repurpose for Merkel cell carcinoma treatment (AID 1296009); details: MCC and control cell lines, CellTiter-Glo viability, 72 h; at 44.8 µM (top of the series) unless noted; note: nearly all actives have a fitted effect of over 60% in size
How it was run: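 Cells exposed to NPC (8-point) and MIPE (11-point) compound dilutions for 72 hr at 37 degree celsius; viability read by CellTiter-Glo luminescence, normalized to no-cell and DMSO in-plate controls.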

C33A = test: Primary qHTS to identify gynecologic anti-cancer compounds using libraries of approved drugs and bioactive compounds (AID 1345084); details: Gynecologic cancer cell panel viability, ATPlite luminescence, 48 h; series mostly up to 57.5 µM; note: % is set by controls: 0 for no effect and ±100 for the full control effect; nearly all actives have a fitted effect of over 55% in size
How it was run: (§2)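 Luminescence from the ATPlite ATP-monitoring reagent indicates viable cell number; lower signal means cytotoxicity. Cells received compound 16 h after seeding and were exposed for 48 h across five concentrations.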

CAOV3 = test: as above; details: Gynecologic cancer cell panel viability, ATPlite luminescence, 48 h; series mostly up to 57.5 µM
How it was run: as §2

CASKI = test: as above; details: Gynecologic cancer cell panel viability, ATPlite luminescence, 48 h; series mostly up to 57.5 µM
How it was run: as §2

Es-2 = test: as above; details: Gynecologic cancer cell panel viability, ATPlite luminescence, 48 h; series mostly up to 57.5 µM
How it was run: as §2

HeLa = test: as above; details: Gynecologic cancer cell panel viability, ATPlite luminescence, 48 h; series mostly up to 57.5 µM
How it was run: as §2

Hek293T = test: as above; details: Gynecologic cancer cell panel viability, ATPlite luminescence, 48 h, control line for the selectivity index; series mostly up to 57.5 µM
How it was run: as §2

JEG-3 = test: as above; details: Gynecologic cancer cell panel viability, ATPlite luminescence, 48 h; series mostly up to 57.5 µM
How it was run: as §2

OV90 = test: as above; details: Gynecologic cancer cell panel viability, ATPlite luminescence, 48 h; series mostly up to 57.5 µM
How it was run: as §2

PA-1 = test: as above; details: Gynecologic cancer cell panel viability, ATPlite luminescence, 48 h; series mostly up to 57.5 µM
How it was run: as §2

COc1ccc(CC(NC(C)=O)C(=O)O)cc1 (stereo not given)
inactive: max response (CRL-7250) 0.775% | max response (HEK293) -3.66% | outcome (HaCat [1]) | max response (KB-3-1) 6.09% | max response (NIH3T3) 1.53% | outcome (HACAT [2]) | Potency (C33A) | Potency (CAOV3) | outcome (CASKI) | Potency (Es-2) | Potency (HeLa) | Potency (Hek293T) | Potency (JEG-3) | Potency (OV90) | Potency (PA-1)

CCC(C)C(=O)O[C@H]1C[C@](C)(O)[C@]23OC(C)(C)[C@H](C[C@H](OC(=O)c4ccccc4)[C@]2(COC(C)=O)[C@H]1OC(=O)C(C)CC)[C@H]3OC(C)=O (stereo not given in full)
inactive: max response (CRL-7250) -7.32% | max response (HEK293) -12.8% | outcome (HaCat [1]) | outcome (KB-3-1) | max response (NIH3T3) 4.39% | outcome (HACAT [2]) inactive [at 17.4 µM] | Potency (C33A) | Potency (CAOV3) | outcome (CASKI) | Potency (Es-2) | Potency (HeLa) | Potency (Hek293T) | Potency (JEG-3) | Potency (OV90) | Potency (PA-1)

CC1=CC2=C(C)C(=O)C(C)(O)C(O)C2CO1 (stereo not given)
inactive: max response (CRL-7250) -6.39% | max response (HEK293) -9.93% | outcome (HaCat [1]) | max response (KB-3-1) 5.71% | max response (NIH3T3) 1.32% | outcome (HACAT [2]) | Potency (C33A) | Potency (CAOV3) | outcome (CASKI) | Potency (Es-2) | Potency (HeLa) | Potency (Hek293T) | Potency (JEG-3) | Potency (OV90) | Potency (PA-1)

CC1(C)CC2C3=CCC4[C@@]5(C)CC[C@H](OC6OCC(O)C(OC7OC(CO)C(O)C(O)C7O)C6O)C(C)(C)C5CC[C@@]4(C)[C@]3(C)C[C@H](O)[C@@]2(CO)[C@H](OC(=O)c2ccccc2)C1 (stereo not given in full)
inactive: max response (CRL-7250) -5.7% | max response (HEK293) -22% | outcome (HaCat [1]) | max response (KB-3-1) -6.42% | max response (NIH3T3) -2.6% | outcome (HACAT [2]) inactive [at 9.27 µM] | activity change, negative = cytotoxicity (C33A) -0.821% [at 11.6 µM] | activity change, negative = cytotoxicity (CAOV3) -7.46% [at 11.6 µM] | activity change, negative = cytotoxicity (CASKI) -3.21% [at 11.6 µM] | activity change, negative = cytotoxicity (Es-2) -3.08% [at 11.6 µM] | activity change, negative = cytotoxicity (HeLa) 2.29% [at 11.6 µM] | activity change, negative = cytotoxicity (Hek293T) 17.5% [at 11.6 µM] | activity change, negative = cytotoxicity (JEG-3) 8.97% [at 11.6 µM] | activity change, negative = cytotoxicity (OV90) 18.5% [at 11.6 µM] | activity change, negative = cytotoxicity (PA-1) 10.1% [at 11.6 µM]

C=CC(C)(CC/C=C(\C)C(=O)OC[C@H]1O[C@@H](OC(C)(C=C)CC/C=C(\C)C(=O)O[C@H]2[C@H](O)[C@@H](O)[C@H](OC(C)(C=C)CC/C=C(\C)C(=O)O)O[C@@H]2CO)[C@H](O)[C@@H](O)[C@@H]1O)O[C@@H]1O[C@H](CO)[C@@H](O)[C@H](O)[C@H]1O (stereo not given in full)
inactive: max response (CRL-7250) -2.1% | max response (HEK293) -7.01% | outcome (HaCat [1]) | max response (KB-3-1) 3.96% | max response (NIH3T3) -1.72% | outcome (HACAT [2]) inactive [at 9.27 µM] | activity change, negative = cytotoxicity (C33A) -1.99% [at 11.6 µM] | activity change, negative = cytotoxicity (CAOV3) -17.5% [at 11.6 µM] | activity change, negative = cytotoxicity (CASKI) -16.7% [at 11.6 µM] | activity change, negative = cytotoxicity (Es-2) -6.19% [at 11.6 µM] | activity change, negative = cytotoxicity (HeLa) 2.2% [at 11.6 µM] | activity change, negative = cytotoxicity (Hek293T) -1.07% [at 11.6 µM] | activity change, negative = cytotoxicity (JEG-3) -1.18% [at 11.6 µM] | activity change, negative = cytotoxicity (OV90) 2.45% [at 11.6 µM] | activity change, negative = cytotoxicity (PA-1) 1.36% [at 11.6 µM]

CC1CC(=O)C2=C(O1)OC1(C)CCC3C(C)(C)C4OC4C(=O)C3(C)C1C2 (stereo not given)
inactive: outcome (CRL-7250) | max response (HEK293) 1.32% | outcome (HaCat [1]) | outcome (KB-3-1) | max response (NIH3T3) -0.441% | outcome (HACAT [2]) | Potency (C33A) | Potency (CAOV3) | outcome (CASKI) | Potency (Es-2) | Potency (HeLa) | Potency (Hek293T) | Potency (JEG-3) | Potency (OV90) | Potency (PA-1)

C=C1CCC2[C@](C)(CCC[C@]2(C)C(=O)O)[C@H]1CC/C(C)=C/C(=O)OC (stereo not given in full)
inactive: max response (CRL-7250) -5.17% | max response (HEK293) -8.16% | outcome (HaCat [1]) | outcome (KB-3-1) | max response (NIH3T3) 0.39% | outcome (HACAT [2]) | Potency (C33A) | Potency (CAOV3) | outcome (CASKI) | Potency (Es-2) | Potency (HeLa) | Potency (Hek293T) | Potency (JEG-3) | Potency (OV90) | Potency (PA-1)

COc1ccc(-n2c(SCC#N)nc3sc4c(c3c2=O)CCCC4)cc1
inactive: max response (CRL-7250) 1.37% | max response (HEK293) 3.85% | outcome (HaCat [1]) | max response (KB-3-1) 9.32% | max response (NIH3T3) 4.07% | outcome (HACAT [2]) | Potency (C33A) | Potency (CAOV3) | outcome (CASKI) | Potency (Es-2) | Potency (HeLa) | Potency (Hek293T) | Potency (JEG-3) | Potency (OV90) | Potency (PA-1)

C[C@@H]1O[C@@H](O[C@H]2[C@H](OC(=O)[C@]34CCC(C)(C)C[C@H]3C3=CCC5[C@@]6(C)CC[C@H](O[C@@H]7O[C@H](CO[C@@H]8OC[C@H](O)[C@H](O)[C@H]8O[C@@H]8OC[C@@H](O)[C@H](O)[C@H]8O)[C@@H](O)[C@H](O)[C@H]7O)C(C)(C)C6CC[C@@]5(C)[C@]3(C)C[C@H]4O)O[C@H](CO)[C@@H](O)[C@@H]2O)[C@H](O[C@@H]2O[C@H](CO)[C@@H](O)[C@H](O)[C@H]2O)[C@H](O)[C@H]1O[C@@H]1OC[C@@H](O)[C@H](O[C@@H]2OC[C@@H](O)[C@H](O)[C@H]2O)[C@H]1O (stereo not given in full)
inactive: max response (CRL-7250) 0.998% | max response (HEK293) 5% | outcome (HaCat [1]) | max response (KB-3-1) -0.626% | max response (NIH3T3) -3.82% | outcome (HACAT [2]) inactive [at 4.96 µM] | activity change, negative = cytotoxicity (C33A) 6.83% [at 6.55 µM] | activity change, negative = cytotoxicity (CAOV3) -0.37% [at 6.55 µM] | activity change, negative = cytotoxicity (CASKI) -2.72% [at 6.55 µM] | activity change, negative = cytotoxicity (Es-2) -1.37% [at 6.55 µM] | activity change, negative = cytotoxicity (HeLa) 0.0394% [at 6.55 µM] | activity change, negative = cytotoxicity (Hek293T) 6.55% [at 6.55 µM] | activity change, negative = cytotoxicity (JEG-3) 9.73% [at 6.55 µM] | activity change, negative = cytotoxicity (OV90) -1.86% [at 6.55 µM] | activity change, negative = cytotoxicity (PA-1) 1.34% [at 6.55 µM]

C/C=C1/C[N+](C)([O-])C2Cc3c([nH]c4ccccc34)C(=O)CC1C2C(=O)OC (stereo not given)
inactive: max response (CRL-7250) -5.18% | max response (HEK293) -0.509% | outcome (HaCat [1]) | max response (KB-3-1) 8.09% | max response (NIH3T3) -1.66% | outcome (HACAT [2]) | Potency (C33A) | Potency (CAOV3) | outcome (CASKI) | Potency (Es-2) | Potency (HeLa) | Potency (Hek293T) | Potency (JEG-3) | Potency (OV90) | Potency (PA-1)

COC(=O)C1=CO[C@@H](O[C@@H]2O[C@H](CO)[C@@H](O)[C@H](O)[C@H]2O)[C@@H]2[C@@H](C(=O)O)CC[C@H]12
inactive: max response (CRL-7250) -20% | max response (HEK293) -0.168% | outcome (HaCat [1]) | max response (KB-3-1) 3.46% | max response (NIH3T3) 0.607% | outcome (HACAT [2]) inactive [at 17.4 µM] | Potency (C33A) | Potency (CAOV3) | outcome (CASKI) | Potency (Es-2) | Potency (HeLa) | Potency (Hek293T) | Potency (JEG-3) | Potency (OV90) | Potency (PA-1)
